Source: the supplement of paper PMC8253809

Legend:
Assay in all cases: growth inhibition (% activity, log2 RLU normalised to DMSO / staurosporine); higher = more growth inhibition
Details in all cases: 33 µM
DIPGX29 = test system: DIPGX29 (H3.3 K27M diffuse intrinsic pontine glioma line)
How it was run: (§1)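 For each approved drug, the growth-inhibition value is the replicate median of per-plate normalised CellTiter-Glo data. Luminescence was log2-transformed and expressed as % activity between solvent and positive control wells. Drugs were applied in triplicate at a single final concentration of about 33 μM for 7 days at 37 °C, 5% CO2 to pHGG cell lines and H9-derived neural stem cells.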

DIPGX37 = test system: DIPGX37 (H3.3 K27M diffuse intrinsic pontine glioma line)
How it was run: as §1

DIPGX7 = test system: DIPGX7 (H3.3 K27M diffuse intrinsic pontine glioma line)
How it was run: as §1

DIPGX9 = test system: DIPGX9 (diffuse intrinsic pontine glioma line)
How it was run: as §1

HGGX39 = test system: HGGX39 (paediatric high-grade glioma line)
How it was run: as §1

HGGX6 = test system: HGGX6 (H3.3 G34R paediatric high-grade glioma line)
How it was run: as §1

HNSC = test system: HNSC
How it was run: as §1

SUDIPGIV = test system: SUDIPGIV (diffuse intrinsic pontine glioma line)
How it was run: as §1

SUDIPGVI = test system: SUDIPGVI (diffuse intrinsic pontine glioma line)
How it was run: as §1

SUDIPGXIII = test system: SUDIPGXIII (diffuse intrinsic pontine glioma line)
How it was run: as §1

Row | SMILES | growth inhibition (DIPGX29) [%] | growth inhibition (DIPGX37) [%] | growth inhibition (DIPGX7) [%] | growth inhibition (DIPGX9) [%] | growth inhibition (HGGX39) [%] | growth inhibition (HGGX6) [%] | growth inhibition (HNSC) [%] | growth inhibition (SUDIPGIV) [%] | growth inhibition (SUDIPGVI) [%] | growth inhibition (SUDIPGXIII) [%]
1 | CC1=C(C(=O)O)N2C(=O)[C@@H](NC(=O)[C@H](N)c3ccccc3)[C@H]2SC1 | -0.253 | 0.936 | 6.97 | -1.35 | 3.87 | 0.198 | -2.54 | -1.66 | -13.3 | 2.38
2 | C=C1CC[C@H](O)C/C1=C/C=C1\CCC[C@]2(C)[C@@H]([C@H](C)/C=C/[C@H](C)C(C)C)CC[C@@H]12 | 3.21 | 5.04 | 5.34 | 3.65 | 7.46 | 4.35 | 9.22 | 3.53 | 4.49 | 0.866
3 | CCN(CC)CCNC(C(=O)OCCC(C)C)c1ccccc1 (stereo not given) | 2 | -0.0996 | 4.26 | 1.08 | 0.0597 | 0.247 | 74.6 | 1.14 | -6.42 | 2.01
4 | O=C(O)CCCC[C@@H]1SC[C@@H]2NC(=O)N[C@@H]21 | 0.444 | 0.747 | 0.534 | 1.28 | 2.04 | 2.52 | -1.69 | 1.07 | 1.25 | 0.684
5 | Fc1ccc(C(c2ccc(F)cc2)N2CCN(C/C=C/c3ccccc3)CC2)cc1 | 4.97 | 2.42 | 6.22 | 3.95 | 9.77 | 2.44 | 14.4 | 15.8 | 5.18 | 8.8
6 | CC#CCn1c(N2CCC[C@@H](N)C2)nc2c1c(=O)n(Cc1nc(C)c3ccccc3n1)c(=O)n2C | -0.103 | -1.17 | -2.97 | -0.000837 | 0.6 | -0.836 | -2.39 | -2.46 | -1.81 | -0.213
7 | COC(=O)Nc1nc2cc(Sc3ccccc3)ccc2[nH]1 | 6.86 | 10.3 | 8.12 | 9.42 | 10.7 | 10.1 | 77 | 10.8 | 4.78 | 3.48
8 | O=C([O-])c1ccccc1O.[Na+] | 1.02 | 2.5 | 2.56 | 1.21 | 1.15 | -1.22 | 28.2 | 1.6 | -4.02 | 0.791
9 | CC[C@H]1OC(=O)[C@H](C)[C@@H](O[C@H]2C[C@@](C)(OC)[C@@H](O)[C@H](C)O2)[C@H](C)[C@@H](O[C@@H]2O[C@H](C)C[C@H](N(C)C)[C@H]2O)[C@](C)(OC)C[C@@H](C)C(=O)[C@H](C)[C@@H](O)[C@]1(C)O | -1.86 | 0.02 | -2.66 | -0.349 | 1.64 | 0.562 | -3.32 | -2.12 | -0.602 | -13
10 | C[C@]12CCC(=O)C=C1[C@@H]1C[C@@H]1[C@H]1[C@@H]3[C@@H]4C[C@@H]4[C@@]4(CCC(=O)O4)[C@@]3(C)CC[C@@H]12 | 0.956 | 1.46 | 0.0985 | 0.611 | 2.45 | 2.65 | 0.782 | 0.914 | 2.83 | 0.882
11 | NCCC(O)(P(=O)(O)O)P(=O)(O)O | 0.943 | 2.91 | 2.33 | 0.0373 | 2.9 | 1.86 | 2.52 | 1.34 | 2.52 | 0.475
12 | CCCCc1nc(Cl)c(CO)n1Cc1ccc(-c2ccccc2-c2nnn[nH]2)cc1 | 1.53 | -1.24 | -0.599 | 0.985 | 0.264 | 1.5 | 2.21 | 0.0281 | 1.16 | 0.404
13 | CCC[C@H](NC(=O)[C@@H]1[C@H]2CCC[C@H]2CN1C(=O)[C@@H](NC(=O)[C@@H](NC(=O)c1cnccn1)C1CCCCC1)C(C)(C)C)C(=O)C(=O)NC1CC1 | 0.654 | 1.66 | 1.2 | 1.41 | 1.74 | 2.24 | 3.02 | 0.139 | 1.78 | -0.0315
14 | Cc1nc2n(c(=O)c1CCN1CCC(c3noc4cc(F)ccc34)CC1)CCCC2 | 2.78 | 1.21 | 3.37 | 1.08 | 3.29 | 1.84 | 0.606 | 0.111 | -0.157 | 1.25
15 | O=C(O)c1cc(/N=N/c2ccc(O)c(C(=O)O)c2)ccc1O | -0.786 | 0.929 | 0.432 | 0.755 | 1.33 | 0.125 | 11.3 | -0.724 | -2.65 | 0.343
16 | O=C([O-])C(O)[C@H](O)[C@@H](O)[C@H](O)[C@H](O)CO.O=C([O-])C(O)[C@H](O)[C@@H](O)[C@H](O)[C@H](O)CO.[Ca+2] (stereo not given in full) | 2.16 | 4.54 | 2.65 | 1.24 | 2.2 | 1.87 | 2.4 | 0.563 | 2.72 | -0.395
17 | C[C@@H]1CN(c2c(F)c(N)c3c(=O)c(C(=O)O)cn(C4CC4)c3c2F)C[C@H](C)N1 | 0.694 | 1.71 | 3.53 | 1.04 | 1.49 | -2.08 | 33.6 | 1.6 | -0.838 | -0.539
18 | CC(=O)Oc1ccccc1C(=O)Nc1ncc([N+](=O)[O-])s1 | 0.503 | 4.15 | 3.15 | 1.52 | 3.31 | 1.98 | 7.17 | 3.07 | 1.06 | 63.6

Row | SMILES | growth inhibition (DIPGX29) [%] | growth inhibition (DIPGX37) [%] | growth inhibition (DIPGX7) [%] | growth inhibition (DIPGX9) [%] | growth inhibition (HGGX39) [%] | growth inhibition (HGGX6) [%] | growth inhibition (HNSC) [%] | growth inhibition (SUDIPGIV) [%] | growth inhibition (SUDIPGVI) [%] | growth inhibition (SUDIPGXIII) [%]
19 | COc1ccc(O)cc1 | -0.0157 | 0.851 | 0.553 | 0.0566 | -0.798 | 0.118 | 0.201 | -3.15 | -3.4 | 0.564
20 | Clc1ccc(C(Cn2ccnc2)OCc2ccsc2Cl)c(Cl)c1 (stereo not given) | 4.62 | -2.6 | 2.82 | 4.52 | 8.15 | 7.53 | 4.99 | 13.7 | 2.98 | 5.65
21 | COc1cc(Nc2c(C#N)cnc3cc(OCCCN4CCN(C)CC4)c(OC)cc23)c(Cl)cc1Cl | 8.64 | 2.05 | 4.98 | 6.92 | 9.47 | 10.9 | 41.9 | -1.39 | 8.4 | 1.71
22 | CCN[C@H]1CN(CCCOC)S(=O)(=O)c2sc(S(N)(=O)=O)cc21 | 0.611 | 0.875 | 1.84 | 0.558 | 2.35 | 2.83 | -0.529 | -0.244 | 2.59 | -0.696
23 | CCCC(=O)[O-].[Na+] | -1.17 | -2.44 | -0.966 | 0.792 | 0.723 | 0.649 | -2.84 | -1.12 | 0.269 | 0.879
24 | CN1C(C(=O)Nc2ccccn2)=C(O)c2sccc2S1(=O)=O | -1.4 | 1.63 | -0.195 | 1.24 | 0.358 | 0.485 | -0.824 | -4.89 | 0.891 | -0.625
25 | CC(CN(C)C)CN1c2ccccc2CCc2ccccc21 (stereo not given) | -1.45 | -0.198 | -0.333 | -0.216 | 4.41 | -2.56 | 3.02 | 1.48 | 0.808 | -0.414
26 | CN(C)CCc1c[nH]c2ccc(C[C@H]3COC(=O)N3)cc12 | -3.13 | -2.1 | 0.0297 | -2.64 | -3.04 | -3.73 | -3.71 | -3.68 | -7.46 | -1.12
27 | COc1ccc(CN(CCN(C)C)c2ccccn2)cc1 | -4.36 | -0.213 | -2.04 | -0.968 | 2.69 | -3.48 | -2.01 | -2.03 | -1.61 | 0.98
28 | CCc1nc(N)nc(N)c1-c1ccc(Cl)cc1 | 16.1 | 2.67 | 1.94 | 4.42 | 7.42 | 2.78 | 6.9 | 12.6 | 7.22 | 4.01
29 | Nc1nc(O)c2ncn(CCC(CO)CO)c2n1 | -0.633 | 1.72 | 0.291 | -0.106 | 0.105 | -0.242 | 0.639 | 0.184 | 1.56 | 0.273
30 | CC(=O)Oc1cc2c(s1)CCN(C(C(=O)C1CC1)c1ccccc1F)C2 (stereo not given) | 0.962 | -2.57 | 1.32 | -0.813 | 0.291 | -2.02 | 0.528 | -0.967 | -3.04 | -1.75
31 | COc1ccc(-c2ccc3cc(C(=O)O)ccc3c2)cc1C12CC3CC(CC(C3)C1)C2 | 2.22 | 0.00524 | 1.73 | 2.82 | 2.84 | 2.51 | 1.43 | 3.15 | -4.99 | 1.39
32 | CN1CC2c3ccccc3Oc3ccc(Cl)cc3C2C1 (stereo not given) | 1.89 | -5.66 | 0.982 | 0.366 | 5.72 | 0.239 | 2.74 | 2.1 | -0.852 | 0.618
33 | N[C@@H](Cc1cc(I)c(Oc2ccc(O)c(I)c2)c(I)c1)C(=O)O | 3.32 | 3.94 | 1.41 | 2.64 | 5.93 | -3.21 | 13.2 | 14.9 | 10.1 | 0.729
34 | Cc1cn([C@H]2C[C@H](N=[N+]=[N-])[C@@H](CO)O2)c(=O)[nH]c1=O | 3.15 | 3.86 | 4.01 | 3.46 | 5.5 | 1.53 | 10.3 | 3.31 | 3.71 | -0.807
35 | O=c1[nH]c(=O)n([C@H]2C[C@H](O)[C@@H](CO)O2)cc1C(F)(F)F | -1.08 | 0.535 | -1.11 | 5.19 | 8.23 | -0.706 | 57.7 | 13.1 | -3.24 | 2.3
